Hits are enriched below; roughly 17% of the tested compounds scored in any of these assays.
HT1080 IDH1KD tx – qHTS for induction of synthetic lethality in tumor cells producing 2HG: qHTS for the HT-1080-IDH1KD cell line; HT-1080 IDH1 knockdown viability, ATP luminescence, 48 h; Potency, µM (series often up to 46.1 µM), inactives show top-dose activity, negative = toxicity, usual class: cytotoxic; 360,000 tested, 2% active; AID 686971, 2013;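 note: 0% = DMSO wells and -100% = cell-free medium wells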
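Viability of IDH1-knockdown HT-1080 fibrosarcoma cells was assessed by CellTiter-Glo after 48 h at 37 °C with titrated compound; concentration-effect curves were classified by fit quality and response size.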
TDP1 cell noCPT – qHTS for Inhibitors of human tyrosyl-DNA phosphodiesterase 1 (TDP1): qHTS in cells in absence of CPT; DT40 Tdp1-/- hTDP1 cells, no CPT, ATP luminescence, 48 h; Potency, µM (titrated, usually from 46.2 µM), inactives show at the top dose activity change, negative = growth inhibition, most hits filed as inhibitors; 420,000 tested, 15% active; note: % is set by controls: 0 for no effect and ±100 for the full control effect; nearly all actives have a fitted effect of over 55% in size
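Compound effects on proliferation are scored in DT40 Tdp1-/-;hTDP1 cells in the absence of CPT. ATP levels (CellTiter-Glo luminescence) are recorded after a ≥48 hr, 37 °C incubation.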
DT40 TDP1 CPT – qHTS for Inhibitors of human tyrosyl-DNA phosphodiesterase 1 (TDP1): qHTS in cells in presence of CPT | Potency, µM (doses to about 46.2 µM), without a hit: top-dose activity change, negative = growth inhibition, usual class: inhibitors | 420,000 tested, 12% active | chicken DT40 Tdp1-/-;hTDP1 cells + 20 nM CPT, ATP luminescence, 48 h; note: % is set by controls: 0 for no effect and ±100 for the full control effect; nearly all actives have a fitted effect of over 55% in size
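Chicken DT40 Tdp1-/- cells complemented with human TDP1, 400 cells/well, exposed to compounds plus 20 nM camptothecin for at least 48 h at 37 C; viability read as ATP content by CellTiter-Glo luminescence.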
HT1080NT lethal – qHTS for induction of synthetic lethality in tumor cells producing 2HG: qHTS for the HT-1080-NT fibrosarcoma cell line; HT-1080-NT fibrosarcoma viability, CellTiter-Glo ATP luminescence, 48 h; Potency, µM (series often up to 46.1 µM), inactives show top-dose activity, negative = less viability, usual class: cytotoxic; 360,000 tested, 1.6% active;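 note: NT is the 2HG producing partner of a matched IDH1 knockdown line; 0% = DMSO-treated cells and -100% = media-only wells without cells; nearly all actives have a fitted effect of over 55% in size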
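Toxicity toward the 2HG-producing NT line was scored as %Activity, normalised to DMSO and no-cell wells, from CellTiter-Glo luminescence after 48 hours' treatment.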
TGFb SMAD3 inh – qHTS for Inhibitors of TGF-b; HepG2 CAGA-GFP TGF-b/SMAD3 reporter, GFP fluorescence, 18 h; TGF-beta stimulated, 500 pg/mL final; Potency, µM (highest dose often 46.1 µM), inactives show top-dose activity, negative = inhibition, actives largely listed as inhibitors; 410,000 tested, 1.2% active; note: % is set by controls: 0 for no effect and ±100 for the full control effect; nearly all actives have a fitted effect of over 65% in size
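TGF-beta reporter screen: HEPG2 CAGA-GFP, 1% FBS, 500 pg/mL TGF-beta final, 18 h; per-cell GFP summed per well; curves fitted and categorized by class.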
HepG2 tox – qHTS for Inhibitors of TGF-b: Cytotox Counterscreen | HepG2 CAGA-GFP viability, ATP luminescence, 18 h | Potency, µM (series often up to 46.1 µM), for the others: at the highest dose activity change, negative = cytotoxicity, usual class: cytotoxic | 410,000 tested, 0.76% active
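HepG2 CAGA-GFP cells (1000/well, DMEM with 1% FBS) received compound, then TGF-beta at 500 pg/mL final, and were incubated 18 hours at 37 degrees C. Viability was read by CellTiter-Glo luminescence. Media-only wells were set as complete cell-killing and DMSO as no toxicity.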
The depositor's hits bear a star; ? = inconclusive; . = no result shown. Calls come from the whole dose curve; as a rule, active = well fitted curve in the direction sought with a large enough effect; inconclusive = small, poorly fitted or top-dose-only effect, or another doubt; inactive = no such curve, though single readings can be large; an effect the other way counts as inactive or inconclusive. Potency is the fitted concentration of half-maximal effect.

SMILES	HT1080 IDH1KD tx	TDP1 cell noCPT	DT40 TDP1 CPT	HT1080NT lethal	TGFb SMAD3 inh	HepG2 tox
Cc1ccc(CC(=O)NCCCc2ccccc2)cc1	-0.1%	-11.4%	-7.1%	-3.9%	-7.5%	-6.5%
COc1cc(C(=O)O[C@H]2C/C(C)=C/CC[C@]3(C)O[C@@H]3C(O)C2C(C)C)cc(OC)c1OC (stereo partly drawn)	-11.6%	?	?	?	0.0%	-18.7%
CC(=O)c1cccc(-c2ccnc3c2CC(C(=O)Nc2ccc(C(C)C)cc2)O3)c1 (stereo not drawn)	?	10.3µM*	23.1µM*	?	-8.3%	-31.2%
O=C(c1ccc([N+](=O)[O-])cc1)N1CCN(Cc2ccccc2)CC1	2.2%	-11.7%	-12.4%	4.6%	-3.1%	10.1%
C=C(C)C1(O)OC(=O)C=C1OC (stereo not drawn)	-11.1%	16.4µM*	5.17µM*	-13.2%	-11.8%	-13.6%
Cc1ccc2ncnc(Nc3cccc([N+](=O)[O-])c3)c2c1	3.9%	?	23.1µM*	11.5%	10.1%	2.5%
O=C(COc1ccccc1Cl)Nc1cc(-c2ccccc2F)nn1-c1ccccc1	.	9.2µM*	?	.	-11.0%	-5.1%
CC(NC(=O)COC(=O)C1CCCCC1)c1ccccc1 (stereo not drawn)	1.9%	2.0%	-19.8%	-1.2%	-22.7%	-26.7%
O=C(CCS(=O)(=O)c1cc(Br)cc2c1N(C(=O)C1CC1)CC2)NCc1ccc(Cl)cc1	.	?	?	.	?	-8.7%
Cc1cc(C)nc(N2CCC(C(=O)NCCc3ccccc3)CC2)n1	10.0%	9.2µM*	8.2µM*	0.1%	-7.2%	5.3%
Cc1cccc(NC(=O)C2CCN(C(=O)NCc3ccccc3)CC2)c1C	-1.4%	-8.3%	2.8%	8.9%	-0.3%	4.3%
CCn1c(SCC(=O)Nc2ccc(F)cc2)nnc1-c1cnccn1	-0.4%	15.0%	-23.9%	-1.2%	0.8%	7.8%
O=c1c(-c2cccs2)nc2cncnc2n1Cc1ccccc1	.	13.0%	14.8%	.	.	.
Cc1ccccc1OCCSc1nnc(-c2cccs2)o1	.	?	-23.0%	.	-14.7%	-27.9%
CCCc1c(-c2ccc(F)cc2)ncn1CCc1ccccc1OC	?	16.4µM*	?	?	.	.
COCCC1CCCCN1C(=O)c1cc(COc2ccc(C)nc2)on1 (stereo not drawn)	-9.8%	23.1µM*	20.6µM*	20.6µM*	-10.2%	-3.8%
Cc1cccc(C)c1NC(=O)c1oc2ccc3c(c2c1C)C(=O)CC(C)(C)O3	.	?	16.4µM*	.	29.0%	-15.3%
CCC1CCCCN1C(=O)CSc1nnc(-c2ccc(Cl)cc2)o1 (stereo not drawn)	2.9%	16.4µM*	20.6µM*	0.8%	-1.9%	-1.9%
Cc1ccc(-c2oc3ccccc3c(=O)c2O)cc1	-25.5%	16.4µM*	25.9µM*	?	-16.5%	-22.1%
COC(=O)[C@@]12CCCN1[C@H](c1ccc(-c3ccccc3)cc1)[C@@H]1C(=O)N(C)C(=O)[C@@H]12	-1.4%	18.4µM*	23.1µM*	-0.1%	-12.8%	-14.7%
COc1cc(OC)cc(-c2c(-c3cccs3)c3cc(Br)ccc3n2C)c1	5.0%	-16.0%	6.5%	-16.5%	-19.6%	-18.0%
COC(=O)[C@]1(Cc2ccccc2)N[C@H](c2ccc(-c3cccc(Cl)c3)cc2)[C@@H]2C(=O)N(C)C(=O)[C@@H]21	-0.1%	?	16.4µM*	?	-15.8%	-9.4%
Cc1ccc(CNC(=O)c2ccc(Cn3c(=O)c4ccccc4n(CC(=O)Nc4c(C)cc(C)cc4C)c3=O)cc2)cc1	.	4.61µM*	6.51µM*	.	0.9%	-12.9%
O=C(O)c1ccc(S(=O)(=O)c2ccccc2C(=O)O)c([N+](=O)[O-])c1	24.0%	-7.5%	12.7%	22.1%	0.5%	-0.1%
COc1cccc(NC(=O)C2(C)CCN2Cc2cccc(OC)c2F)c1 (stereo not drawn)	?	20.6µM*	?	-18.3%	-3.6%	-27.7%
SMILES	HT1080 IDH1KD tx	TDP1 cell noCPT	DT40 TDP1 CPT	HT1080NT lethal	TGFb SMAD3 inh	HepG2 tox
OCCO	5.6%	12.2%	3.8%	0.2%	4.9%	5.1%
COc1ccc(-c2c(-c3ccsc3)oc3ccc(N4CCOCC4)cc23)cc1	9.4%	16.4µM*	?	13.9%	-22.7%	-5.3%
O=C(Nc1cccc(S(=O)(=O)N2CCCCCC2)c1)c1ccc2ccccc2n1	-3.2%	18.4µM*	?	-2.1%	7.3%	55.9%
Cc1cc(C(F)(F)F)nn1CC(=O)Nc1ccc2c(c1)OCO2	5.2%	13.5%	-12.0%	7.0%	19.9%	7.2%
Clc1ccc(-[n+]2c(-c3cccc(Br)c3)[nH]c3nc4ccccc4nc32)cc1	27.7%	25.9µM*	?	20.9%	-4.1%	0.7%
COc1cc(/C=C/C(=O)c2ccccc2O)cc(OC)c1OC	?	?	-29.6%	?	?	-62.9%
CSCc1c(C(=O)Nc2ccccc2N2CCOCC2)oc2ccccc12	3.8%	7.31µM*	16.4µM*	20.9%	5.2%	-56.4%
Nc1ncn(-c2ncc(C(F)(F)F)cc2Cl)n1	-1.3%	1.3%	-6.6%	13.9%	-3.2%	1.5%
Cc1cccc(Sc2ccc([N+](=O)[O-])cc2[N+](=O)[O-])n1	18.4µM*	3.26µM*	3.26µM*	?	-21.3%	-14.1%
Cc1ccc(CNC(=O)c2ccc(Cn3c(=O)c4ccccc4n(CC(=O)Nc4ccc(C)cc4)c3=O)cc2)cc1	.	-23.0%	-26.1%	.	-1.2%	-14.1%
Cc1c(C(=O)NCc2ccccc2)c(-c2ccccc2)nn1-c1ccccc1	3.2%	?	23.1µM*	7.7%	1.1%	-26.0%
O=c1c(OC2OC(CO)C(O)C(O)C2OC2OC(CO)C(O)C(O)C2OC2OC(CO)C(O)C(O)C2O)c(-c2ccc(O)c(O)c2)oc2cc(O)cc(O)c12 (stereo not drawn)	7.0%	20.6µM*	14.6µM*	0.9%	17.5%	-6.7%
c1ccc2sc(NC3=NCN(C4CCCCC4)CN3)nc2c1	-5.2%	?	?	3.2%	-9.2%	6.0%
